# Test results: paper PMC7826789 (International Journal of Molecular Sciences, 2021)
# What was measured:
# Details in all cases: Compound Concentration (nM):1000
# TNK1 = test system: TNK1
# TNK2 = test system: TNK2
# TNNI3K = test system: TNNI3K
# TRKA = test system: T1, TRKA
# T1 construct: gene NTRK1
# TRKB = test system: T2, TRKB
# T2 construct: gene NTRK2
# TRKC = test system: T3, TRKC
# T3 construct: gene NTRK3
# TRPM6 = test system: TRPM6
# TSSK1B = test system: TSSK1B
# TSSK3 = test system: TSSK3
# TTK = test system: TTK
# 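Note: KINOMEscan scanMAX binding as percent activity remaining versus control; lower means stronger binding.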
SMILES,Percent Control (TNK1),Percent Control (TNK2),Percent Control (TNNI3K),Percent Control (TRKA),Percent Control (TRKB),Percent Control (TRKC),Percent Control (TRPM6),Percent Control (TSSK1B),Percent Control (TSSK3),Percent Control (TTK)
O=C1Nc2ccc(C(=O)c3ccco3)cc2C1=Cc1cc(Cl)c(O)c(Cl)c1 [GW406108X],79%,100%,100%,33%,75%,61%,95%,100%,87%,30%
COc1ccc2c(-c3ccnc(Nc4cccc(OC(F)(F)F)c4)n3)cnn2n1 [GW810372X],100%,100%,100%,55%,92%,91%,92%,100%,86%,94%
COc1ccc2[nH]c3c4[nH]c5ccc(OC)cc5c4c4c(c3c2c1)C(=O)NC4=O [GW296115X],29%,69%,90%,40%,59%,47%,79%,89%,89%,50%
COc1cc(C=NNc2ncnc3c2cnn3-c2ccccc2)ccc1O [GW513184X],67%,100%,84%,66%,100%,99%,100%,98%,100%,100%
COc1ccccc1-c1cc(/C=C2\C(=O)Nc3ncc(Br)cc32)cc(Br)c1O [GW442130X],97%,100%,100%,7.2%,22%,44%,100%,75%,97%,97%
COc1cccc(-n2ncc3c(N/N=C/c4ccncc4)ncnc32)c1 [GW784752X],88%,100%,51%,65%,73%,85%,89%,100%,90%,88%
O=C(Nc1n[nH]c2nc(-c3ccc(O)cc3)c(Br)cc12)C1CC1 [SB-725317],100%,100%,100%,65%,100%,100%,100%,100%,100%,97%
NS(=O)(=O)c1ccc(N/N=C2\C(=O)Nc3ccc(Cl)cc32)cc1 [GW280670X],100%,100%,100%,43%,94%,89%,100%,100%,100%,40%
COc1ccc2cc(-c3c(-c4ccncc4)nc(-c4ccc(S(C)(=O)=O)cc4C)n3C)ccc2c1 [SB-633825],57%,61%,100%,73%,70%,60%,71%,74%,57%,91%
COc1cc(/C=N/Nc2ncnc3[nH]ncc23)ccc1O [GW578748X],100%,100%,100%,42%,70%,88%,95%,100%,100%,68%
COc1cc2ncn(-c3cc(O[C@H](C)c4ccccc4Cl)c(C(N)=O)s3)c2cc1OC [GSK237701A],82%,58%,100%,31%,51%,59%,89%,74%,39%,82%
Nc1ncnc2occ(-c3ccc(NC(=O)Nc4cc(C(F)(F)F)ccc4F)cc3)c12 [GW770249X],85%,100%,40%,3%,1.6%,0.1%,100%,100%,84%,61%
NS(=O)(=O)c1ccc(N/N=C2\C(=O)Nc3ccc(C(=O)NCc4ccncc4)cc32)cc1 [GW300657X],100%,100%,96%,7.6%,21%,37%,89%,100%,89%,5.5%
C/C(Nc1ccc(S(N)(=O)=O)cc1)=C1/C(=O)Nc2ccccc21 [GW335962X],100%,100%,69%,7.9%,25%,42%,84%,100%,75%,12%
CC(C)COC(=O)c1ccc2c(c1)/C(=C/Nc1ccc(S(N)(=O)=O)cc1)C(=O)N2 [GW416981X],100%,100%,100%,23%,55%,59%,100%,100%,100%,6.3%
NS(=O)(=O)c1ccc(N/N=C2\C(=O)Nc3ccc(-c4cnco4)cc32)cc1 [GW276655],52%,66%,100%,15%,39%,38%,89%,100%,100%,20%
COc1cc(N2CCN(C(C)C)CC2)ccc1Nc1nc(Nc2ccc(F)cc2C(=O)NC[C@@H](O)CO)c2cc[nH]c2n1 [GSK1392956A],18%,67%,100%,86%,91%,89%,82%,42%,83%,4.9%
C[C@@H](Oc1cc(-n2cnc3ccc(OC4CCN(C)CC4)cc32)sc1C(N)=O)c1ccccc1Cl [GSK579289A],76%,86%,100%,49%,82%,91%,88%,71%,100%,69%
Cl.O=C(Nc1ccc(Oc2ccc3[nH]c(NC(=O)c4ccccc4)nc3c2)cc1)Nc1cc(C(F)(F)F)ccc1F [GW709042A],66%,100%,55%,27%,35%,29%,100%,100%,100%,87%
Cc1cc(O)cc(C)c1/C=C/c1cncc(C(N)=O)c1 [GW435821X],100%,100%,67%,98%,94%,100%,100%,100%,100%,90%

SMILES,Percent Control (TNK1),Percent Control (TNK2),Percent Control (TNNI3K),Percent Control (TRKA),Percent Control (TRKB),Percent Control (TRKC),Percent Control (TRPM6),Percent Control (TSSK1B),Percent Control (TSSK3),Percent Control (TTK)
CCn1c(-c2nonc2N)nc2c(C#CC(C)(C)O)nc(OCCNC)cc21.Cl [GSK949675],100%,100%,100%,100%,100%,100%,100%,90%,14%,91%
CN(C)c1cc2c(Nc3ccc4c(cnn4Cc4ccccc4)c3)ncnc2cn1 [GW282974X],93%,84%,100%,65%,92%,93%,92%,100%,99%,87%
COc1cc(C)c(N(C)C(=O)CN(C)C)cc1Nc1nc(Nc2cccc(F)c2C(N)=O)c2cc[nH]c2n1 [GSK2219385],83%,100%,100%,87%,100%,100%,100%,100%,100%,71%
CC1=C(C(=O)Nc2ccc3[nH]ncc3c2)C(c2ccc3ccccc3c2)CC(=O)N1 (stereo not drawn) [GSK270822A],68%,62%,100%,66%,73%,63%,82%,97%,43%,92%
Cl.O=C(Nc1ccc(Oc2ccc3[nH]c(NC(=O)c4ccco4)nc3c2)cc1)Nc1cc(C(F)(F)F)ccc1F [GW683134A],36%,100%,53%,5%,6%,3%,100%,100%,100%,85%
Cl.O=C(O[C@H]1CN[C@H](C#Cc2cc3ncnc(Nc4ccc5c(cnn5Cc5ccccc5)c4)c3s2)C1)N1CCOCC1 [GSK200398A],99%,97%,55%,70%,87%,95%,96%,100%,93%,100%
CCS(=O)(=O)c1ccc(OC)c(Nc2ncc(-c3cccc(OC)c3)o2)c1 [GW580509X],30%,100%,100%,16%,46%,67%,100%,100%,100%,90%
Cl.O=S1CCN(Cc2ccc(-c3ccc4ncnc(Nc5ccc(OCc6ccccc6)c(F)c5)c4c3)o2)CC1 [GW576924A],100%,100%,100%,100%,100%,100%,92%,90%,100%,100%
CN(C)CCNC(=O)Nc1ccc(N(C)c2ccnc(Nc3ccc(CS(C)(=O)=O)cc3)n2)cc1.Cl [GW830900A],39%,75%,97%,16%,34%,57%,100%,100%,83%,68%
COc1cc2ncnc(Nc3ccc4c(cnn4Cc4ccccc4)c3)c2cc1OC.Cl [GW282449A],100%,77%,100%,100%,100%,100%,87%,100%,100%,96%
COc1ccc(COc2ccc(Cc3cnc(N)nc3N)cc2OC)cc1 [GW632580X],73%,77%,90%,4.2%,0.9%,,89%,100%,83%,85%
CCc1ccc(Oc2nccc(-c3c(-c4ccc(F)cc4)ncn3C3CCNCC3)n2)cc1 [SB-242719],80%,82%,100%,86%,98%,98%,100%,99%,90%,80%
NS(=O)(=O)c1ccc(N/N=C2\C(=O)Nc3ccc(C(=O)NCCc4c[nH]cn4)cc32)cc1 [GW300660X],100%,100%,92%,20%,52%,57%,100%,100%,100%,11%
CC1=C(C(=O)Nc2ccc3[nH]ncc3c2)C(c2ccc(Cl)c(Cl)c2)CC(=O)N1 (stereo not drawn) [GSK299115A],82%,79%,100%,72%,97%,68%,87%,93%,77%,89%
COC(=O)Nc1nc2ccc(Oc3ccc(NC(=O)Nc4cc(C(F)(F)F)ccc4F)cc3)cc2s1.Cl [GW693917A],37%,95%,61%,4.8%,6.2%,4.5%,73%,92%,82%,80%
Cl.c1ccc(Cc2nc3ccc(Nc4ncnc5ccccc45)cc3[nH]2)cc1 [GR269666A],100%,100%,84%,100%,92%,100%,97%,70%,100%,51%
NS(=O)(=O)c1ccc(Nc2ncc(-c3ccccc3)o2)cc1 [GW572399X],100%,100%,100%,55%,72%,78%,100%,100%,100%,78%
CCS(=O)(=O)c1ccc(OC)c(Nc2ncc(-c3cccc(F)c3)o2)c1 [GW621970X],38%,90%,66%,11%,30%,48%,88%,100%,100%,100%
CN1CCN(C(=O)c2ccc(NC(=O)Nc3ccc(N(C)c4ccnc(Nc5ccc(CS(C)(=O)=O)cc5)n4)cc3)cc2)CC1.Cl [GW830263A],6.7%,6.5%,92%,7.1%,11%,2%,91%,96%,75%,61%
COc1cccc(-c2c[nH]c3c(N/N=C/c4ccncc4)ncnc23)c1 [GW814408X],100%,100%,31%,64%,100%,100%,97%,98%,98%,79%
